# An excerpt weighted towards active compounds, which were near 21% of everything screened.
# Shiga inhibitor – inhibitors of Shiga toxin in Vero cells | actives 9.2% (n = 290,000) | Vero cells, Shiga toxin protein synthesis inhibition reporter | inhibition, % at 38.7 µM; in the data active = inhibition mostly above about 28%, no sharp cut-off; inactive = mostly below about 43%
# NS1 function inh – blocks influenza NS1 protein function | Potency, µM (doses to about 46.1 µM) | actives 0.4% (n = 270,000); calls by dose curve; also: actives are rising curves; nearly all actives have a fitted effect of over 50% in size
#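 Growth recovery, yeast-based: influenza A NS1 expressed in S. cerevisiae causes slow growth, and suppressors are detected by OD600. The parent strain without NS1 is used as positive control.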
# Pf growth 48h – inhibits P. falciparum growth in the first generation, 48 h; P. falciparum luciferase growth in erythrocytes, 48 h; Potency, µM (series often up to 28.7 µM), hits mostly inhibitors; actives 5.9% (n = 310,000)
#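 Luciferase-expressing P. falciparum in infected erythrocytes (2% hematocrit, 0.1% parasitemia final) in RPMI 1640/0.5% Albumax were exposed to compound for 48 hours at 37 C, 5% CO2; growth read as luminescence.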
# Giardia FBPA inh – Giardia lamblia aldolase inhibition; A8B2U2; purified Giardia FBPA; Potency, µM (doses to about 59.6 µM), most hits filed as inhibitors; actives 0.71% (n = 290,000); AID 2451; also: nearly all actives have a fitted effect of over 55% in size
# Target sequence (A8B2U2 whole entry, looked up): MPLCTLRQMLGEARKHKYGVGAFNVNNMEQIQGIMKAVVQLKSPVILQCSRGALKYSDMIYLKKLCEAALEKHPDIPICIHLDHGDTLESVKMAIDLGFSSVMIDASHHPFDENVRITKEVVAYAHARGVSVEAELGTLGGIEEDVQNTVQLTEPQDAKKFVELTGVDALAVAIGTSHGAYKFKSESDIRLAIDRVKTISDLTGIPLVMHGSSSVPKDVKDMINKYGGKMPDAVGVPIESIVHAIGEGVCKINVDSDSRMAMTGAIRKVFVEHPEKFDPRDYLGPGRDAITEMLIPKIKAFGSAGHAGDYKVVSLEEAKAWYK
#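 Giardia FBPA (40 nM reagent) was preincubated 10 min at RT with compound (up to 57.5 uM final), then substrate plus GAPDH/TPI/NAD/arsenate coupling system with diaphorase/resazurin was added; resorufin fluorescence (525/598 nm) was read after 20 min.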
# Pf growth 96h – P. falciparum growth inhibition at 96 hours | Potency, µM (series often up to 28.7 µM), actives largely listed as inhibitors | AID 504834 | P. falciparum luciferase reporter growth, 96 h | actives 6.9% (n = 320,000)
#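 Two parasite generations (96 h, 37 C, 5% CO2) of compound exposure in infected erythrocytes (0.05% parasitemia, 2% hematocrit). Luciferase-reporter P. falciparum; decreased luminescence indicates inhibited growth, aimed at apicoplast-acting delayed death.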
# CHX counter – counter-screen hit for Shiga toxin inhibitors, cycloheximide | actives 12% (n = 300,000) | AID 2314 | max response, % | cell reporter, cycloheximide protein synthesis inhibition counterscreen; in the data active = max response mostly above about 13%, no sharp cut-off; inactive = mostly below about 14%; also: read at 38.3 µM for the half of the compounds with a filed dose
# Numbers stand for hits; i = inactive; ? = inconclusive; nt = no result shown; [ ] = dose if it differs, or a comment. Unless noted, calls follow the shape of the dose curve; as a rule, active = well fitted curve in the direction sought with a large enough effect; inconclusive = small, poorly fitted or top-dose-only effect, or another doubt; inactive = no such curve, though single readings can be large; an effect the other way counts as inactive or inconclusive.
SMILES,Shiga inhibitor,NS1 function inh,Pf growth 48h,Giardia FBPA inh,Pf growth 96h,CHX counter
COC(=O)c1ccc2nc(C(F)(F)F)[nH]c2c1,i,i,i,?,i,17
CC(=Nc1ccc(C)cc1C)c1sc2ccccc2c1O,119,i,i,i,i,37
Cc1c(C(=O)N2CCOCC2)oc2c1C(=O)CC(C)(C)C2,i,i,i,i,11.7µM,i
Cn1c(N)c(C(=O)COC(=O)c2ccc(OC(F)F)cc2)c(=O)n(C)c1=O,nt,nt,?,nt,i,nt
CCn1c(=O)c(CCC(=O)NCC2CCCO2)c(C)c2c(C)nn(-c3ccc(C)cc3)c21 (configuration not stated),i,i,5.2µM,nt,i,i
Cc1cccc(C(=O)Nc2ccc3ccccc3c2)c1,92,i,i,i,i,52
Cc1ccc(S(=O)(=O)Nc2cc3c4c(c2)C(C)C(=O)N4CCC3)cc1 (configuration not stated),nt,nt,10µM,nt,?,nt
Cc1cccc(C)c1NC(=O)COC(=O)CN1C(=O)C2CCCCC2C1=O (configuration not stated),nt,nt,i,nt,i,nt
O=C(CCC1CCCC1)NNC(=O)c1cc2ccccc2cc1O,i,i,i,i,i,i
Cn1cnc2c(N/N=C/c3cccs3)ncnc21,37.9,i,i,i,i,30.9
COc1cc(-c2nc(-c3cccnc3)no2)cc(OC)c1OC,i,i,i,i,i,i
CC1CCCCN1CC(O)COc1ccc(OCC(O)CN2CCCCC2C)cc1 (configuration not stated),nt,i,?,i,i,i
CCCC12CN(C(=O)c3ccc([N+](=O)[O-])cc3)CC(C)(CN(C(=O)c3ccc([N+](=O)[O-])cc3)C1)C2=O,i,i,11.7µM,i,10.4µM,i
COc1ccc(CNC(=O)Cn2ccc3cc(S(=O)(=O)N4CCCC4)ccc32)cc1OC,i,i,i,i,?,i
C=CCNC(=O)c1cc([N+](=O)[O-])cc2c(=O)[nH]c(Nc3ccc(Cl)c(Cl)c3)nc12,nt,nt,nt,i,nt,nt
C/C(=N\NC(=S)NCCc1ccccc1)c1cccs1,i,i,?,i,i,17
CC1(C)CC(=O)c2c(Cc3ccccc3)noc2C1,i,nt,i,i,i,i
CC1C(=O)N2CCCc3cc(NC(=O)C(=O)NCCc4c[nH]c5ccccc45)cc1c32 (configuration not stated),nt,nt,1.5µM,nt,4.1µM,nt
COc1ccc(CC(=O)Nc2c(C(=O)N3CCN(c4ccccc4OC)CC3)oc3ccccc23)cc1OC,i,i,?,nt,i,i
Cc1nnc(SCC(=O)Nc2cccc(S(=O)(=O)N3CCCCC3)c2)s1,nt,nt,i,nt,?,nt
Cc1ccc(/C=N\NC(=O)c2csnn2)cc1,98.2,i,i,i,i,30.0
CC(C)OP(=O)(OC(C)C)C(O)c1ccc(N(C)C)cc1 (configuration not stated),i,i,i,i,i,i
CCCc1cnc(N2CCN(C(=O)c3ccccc3)CC2)nc1,i,i,i,i,i,i
O=C(NNC(=S)NCCc1ccccc1)c1ccc(Br)s1,i,i,i,i,9.3µM,i
O=C(NCCCN1CCCCCC1)[C@@H](c1ccccc1)C1CCCCC1,nt,nt,nt,i,nt,nt
SMILES,Shiga inhibitor,NS1 function inh,Pf growth 48h,Giardia FBPA inh,Pf growth 96h,CHX counter
CC(=O)Nc1ccc(NC2CCCCC2NS(=O)(=O)c2ccccc2)cc1 (configuration not stated),i,i,i,nt,8.3µM,i
CC(C)[C@@H](CC(=O)N[C@@H]1CCNC[C@H]1C(=O)N[C@H](CC(=O)N[C@@H](CCC(=O)O)CC(=O)O)Cc1c[nH]c2ccccc12)NC(=O)C[C@H](Cc1ccccc1)NC(=O)[C@@H]1CCCC[C@H]1N,nt,nt,nt,i,nt,nt
CCn1cc(Br)c(C(=O)Nc2ccc(Cl)c(Cl)c2)n1,35,i,i,i,i,21
COc1ccc(OC)c(C(=O)NC(CC(N)=O)c2ccc(N3CCCCCC3)c([N+](=O)[O-])c2)c1 (configuration not stated),i,i,i,i,?,i
COc1ccccc1N1CCN(C(=O)CCNS(=O)(=O)c2cc(Br)cnc2N)CC1,i,i,?,nt,?,i
Cc1ccc(OCc2nc3c4c(ncn3n2)-c2ccccc2CC42CCCC2)cc1,i,i,?,i,14.7µM,i
O=C(Nc1ccnc(-c2ccncc2)n1)C1CC1,i,i,i,i,i,i
COc1ccc(/C(C)=N/NC(=O)c2ccccc2OCc2ccccc2)c(OC)c1,165,i,?,i,i,33
C1CCN2C[C@H]3C[C@H](CN4CCCCC34)C2C1 (some centres not stated),nt,nt,nt,i,nt,nt
Cn1cccc1C(=O)N1CCC2(CC1)CN(C(=O)Nc1ccccc1)C2,nt,nt,nt,i,nt,nt
COc1ccccc1N1CCN(/N=C/c2ccccc2C(=O)O)CC1,28.4,i,i,i,i,17.2

# Source: PubChem (National Center for Advancing Translational Sciences (NCATS))
